Drawing on PubChem BioAssay (Tox21), this text covers Potency and activity change, negative = cytotoxicity for 40 compounds.

Inconclusive results are not listed. A call without a number means that no potency is given here. The source made the active and inactive calls. Calls come from the whole dose curve; as a rule, active = well fitted cell-killing curve with a large enough effect in the repeat runs; inconclusive = weak or mixed curves, or effect the other way; inactive = flat fitted curve, though single readings scatter.
Potency is the fitted concentration of half-maximal effect.

The test can be described thus: qHTS assay to identify small molecule agonists of the estrogen receptor beta (ER-beta) signaling pathway - cell viability counter screen (AID 1259380). Note: nearly all actives have a fitted effect of over 30% in size. The note with it: ER-beta-bla HEK293T viability, CellTiter-Glo luminescence, 16 h; series mostly up to 92.4 µM. The source says:
National Center for Advancing Translational Sciences [NCATS]
NIH Chemical Genomics Center [NCGC]
U.S. Environmental Protection Agency [EPA]
National Institutes of Environmental Health Sciences [NIEHS]
National Toxicology Program [NTP]
U.S. Food and Drug Administration [FDA]
Estrogen receptor (ER), a nuclear hormone receptor, plays an important role in development, metabolic homeostasis and reproduction. Two subtypes of ER, ER-alpha and ER-beta, have similar expression patterns with some uniqueness in both types. Endocrine disrupting chemicals (EDCs) and their interactions with steroid hormone receptors like ER causes disruption of normal endocrine function. To identify the compounds that activate ER signaling, an ER beta-UAS-bla GripTite cell line (Life Technologies, Madison, WI, USA) containing a beta-lactamase reporter gene under the control of an UAS response element was used to screen Tox21 10K compound library. The cytotoxicity of the Tox21 compound library against the ER-beta-bla cell line was tested in parallel by measuring the cell viability using CellTiter-Glo assay in the same wells.
Tox21 Assay Protocol Summary:
ER-beta-UAS-bla HEK293T cells were dispensed at 2,000 cells/5 uL of assay medium containing 2% charcoal stripped FBS per well into black wall/clear-bottom 1536-well plates using a Multidrop Combi (ThermoFisher Scientific, Waltham, MA) dispenser. After the assay plates were incubated at a 37C and 5% CO2 for 6 hr, 23 nL of compounds dissolved in DMSO, positive controls or DMSO only was transferred to the assay plate by a Pintool station (Kalypsys, San Diego, CA). The plates were incubated at 37C and 5% CO2 for 16 hr. Then 1 uL of LiveBLAzerTM B/G FRET substrate was added using a BioRAPTR FRD (Flying Reagent Dispenser, Aurora Discovery, San Diego, CA) and then the plates were incubated at room temperature for 2 hours, and fluorescence intensity was measured by an Envision plate reader (PerkinElmer, Shelton, CT). For cell viability readout that measures cytotoxicity, 4 uL/well of CellTiter-Glo reagent was added into the assay plates using a FRD. After 30 min incubation at room temperature, the luminescence intensity in the plates was measured using a ViewLux (PerkinElmer) plate reader.
(In general: qHTS replaces the single test concentration by a dilution series.)
Turning to `CN1CCN(c2c(F)cc3c(=O)c(C(=O)O)cn(CCF)c3c2F)CC1`, the Potency result was “inactive”.

In the case of `C[C@@H]1CN(c2c(F)c(N)c3c(=O)c(C(=O)O)cn(C4CC4)c3c2F)C[C@H](C)N1`, the activity change, negative = cytotoxicity was 6.77% [at 19 µM] (inactive).

As to `CCC(=O)O[C@]1(C(=O)SCF)[C@H](C)C[C@H]2[C@@H]3C[C@H](F)C4=CC(=O)C=C[C@]4(C)[C@@]3(F)[C@@H](O)C[C@@]21C`, the Potency result was “inactive”.

As for `COC(=O)C(C)O` (stereo not given), the Potency entry is “inactive”.

On to `CCOC(=O)c1cc(=O)c2c(OCC(COc3cccc4oc(C(=O)OCC)cc(=O)c34)OC(=O)[C@@H](N)CCCCN)cccc2o1`, for which the Potency result is “inactive”.

As for `FC(F)(F)C(F)(F)C(F)(F)C(F)(F)C(F)(F)C(F)(F)C(F)(F)C(F)(F)Br`, the Potency result was “inactive”.

`Cn1cnc2c(F)c(Nc3ccc(Br)cc3Cl)c(C(=O)NOCCO)cc21`: the Potency result is “inactive”.

For the compound `CCCCc1ccc2nc(NC(=O)OC)[nH]c2c1`, the Potency entry was “inactive”.

For the compound `O=c1[nH]cnc2c1ncn2[C@@H]1O[C@H](CO)[C@@H](O)[C@H]1O`, the Potency entry is “inactive”.

On to `C=CC(C)(O)CC/C=C(\C)CCC=C(C)C` (stereo not given), for which the Potency entry was “inactive”.

For the compound `CCCCCCCCCC/C=C/C#N`, the Potency entry is “inactive”.

Take `CC(=O)OC1C2(C)CCC(C2)C1(C)C` (stereo not given): the Potency entry is “inactive”.

For the compound `COc1cc(C)ccc1C(C)C`, the Potency entry was “inactive”.

In the case of `CC(C)OC(C)C`, the Potency entry is “inactive”.

As to `CCCNC(C)C(=O)Nc1c(C)csc1C(=O)OC` (stereo not given), the Potency entry is “inactive”.

As for `CCOC(=O)CS`, the Potency was 70.5 µM (active).

On to `CS(=O)(=O)c1ccc([C@@H](O)[C@@H](CF)NC(=O)C(Cl)Cl)cc1`, for which the Potency entry was “inactive”.

Consider `Cc1ccc([N+](=O)[O-])cc1Cl`, for which the Potency result is “inactive”.

For `Cc1ccc(C(C)C)cc1O`, the Potency entry was “inactive”.

Regarding `CCN1CC(CCN2CCOCC2)C(c2ccccc2)(c2ccccc2)C1=O` (stereo not given), the Potency result was “inactive”.

`CC1(O)CSC(C)(O)CS1` (stereo not given): the Potency entry was “inactive”.

With `O=CCCc1ccccc1`, the Potency entry is “inactive”.

Take `CCCCC(CC)COC(=O)COc1cc(Cl)c(Cl)cc1Cl` (stereo not given): the Potency entry is “inactive”.

On to `CC(C)(C)C1CCCCC1=O` (stereo not given), for which the Potency entry was “inactive”.

In the case of `CN1CCN(c2c(F)cc3c(=O)c(C(=O)O)cn4c3c2SCC4)CC1`, the Potency entry was “inactive”.

Consider `O=C(O)[C@@H]1CSCN1`, for which the Potency entry was “inactive”.

Regarding `ICCc1ccccc1`, the Potency result was “inactive”.

For `Cc1cc(S(=O)(=O)O)c(N)cc1Cl`, the Potency result is “inactive”.

Turning to `CN(CC1(C)CCCO1)S(=O)(=O)c1ccc(Cl)c(S(N)(=O)=O)c1` (stereo not given), the Potency result was “inactive”.

For the compound `OCCN(CCO)c1ccccc1`, the Potency entry was “inactive”.

For the compound `CCN(CC)CC1CCCCN1CC(=O)N1c2ccccc2C(=O)Nc2cccnc21` (stereo not given), the Potency result is “inactive”.

For `O=C1CCN(c2ccccc2)N1`, the Potency was 21.8 µM (active).

For `CC(C)C1=CC2=CC[C@@H]3[C@](C)(CCC[C@@]3(C)C(=O)O)[C@H]2CC1`, the Potency was 30.6 µM (active).

Regarding `CC(C)(CO)[C@@H](O)C(=O)NCCC(=O)O`, the Potency result was “inactive”.

As for `CC(C)(C)c1cccc(O)c1`, the Potency entry is “inactive”.

Take `COC(=O)/C=C(/C)N`: the Potency entry is “inactive”.

Consider `Cc1c[nH]c(=S)[nH]c1=O`, for which the Potency result is “inactive”.

As to `CCC1(C)NC(=O)NC1=O` (stereo not given), the Potency entry is “inactive”.

For the compound `CC(Oc1c(Cl)cccc1Cl)C1=NCCN1` (stereo not given), the Potency result was “inactive”.

Regarding `Cc1cc2c(s1)Nc1ccccc1N=C2N1CCN(C)CC1`, the Potency entry is “inactive”.
